For five compounds, composite z-score, z-score and composite Z-score results are on record in PubChem BioAssay.

Assay [1] concerns Human papillomavirus type 1a protein E7 (residues 44-93). The assay can be described thus: small molecules binding HPV E7 44-93 – biochemical, small-molecule microarray, residues 44-93, 635 nm fluorescence, primary screen (AID 1108).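 Further: E7 fragment applied at 1 µg/mL in TBST for 1 h at 4 C; score combines spot fluorescence with its signal to noise ratio.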 As to conditions: fluorescence 635 nm, higher = more signal.
The nature of assay [2]: hepatitis C replication reporter changes, two-sided – Huh7 cells, luciferase reporter, HCV replication inhibitor project, primary screen (AID 1109).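 Further: huh7 hepatoma cells harbouring a luciferase neomycin HCV replicon reporter; luciferase luminescence as measure of HCV replicon replication; test concentration not given here.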 As to conditions: Huh7 HCV replicon luciferase reporter, 48 h; higher = more signal. In general terms: In a reporter assay the amount or activity of a reporter protein is the signal.
For assay [3], the target named is Left-right determination factor 2 (Homo sapiens) (UniProt O00292). Put plainly: small molecules binding LEFTY2 protein – biochemical, small-molecule microarray, 635 nm fluorescence scan, primary screen (AID 1110). As to conditions: higher = more signal.
Assay [4] concerns the target Calmodulin-1 (Homo sapiens) (UniProt P0DP23). Put plainly: small molecules binding calmodulin-1 with EGTA – biochemical, small-molecule microarray, Cy5-labelled CALM1, profiling panel (AID 1111).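 Further: labelled calmodulin applied in Tris saline Tween buffer holding calcium plus EGTA and DTT.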 To be noted: Cy5-CALM1 binding fluorescence, higher = more signal.
For assay [5] the target is unchanged. Put plainly: small molecules binding Ca-loaded calmodulin-1 – biochemical, small-molecule microarray, Cy5-labelled CALM1, plus calcium, artefact control for SMM control-protein annotation, profiling panel (AID 1112).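 Further: score merges spot fluorescence with signal to noise from triplicate slides.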 As to conditions: Cy5-CALM1 binding fluorescence, higher = more signal.
Assay [6] in a line: probe aWnt5a binding to arrayed compounds – biochemical, biotinylated probe, 635/667 nm fluorescence, primary screen (AID 1113).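 Further: score merges 667 nm fluorescence intensity with signal-to-noise per printed feature.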 To be noted: small-molecule microarray, higher = more signal.
Assay [7] can be described thus: probe aShh binding to arrayed compounds – biochemical, biotinylated probe, 635/667 nm fluorescence, primary screen (AID 1114).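 Further: probe is biotin-labelled aShh protein from a stem cell growth factor screen; measures binding of labelled protein to compounds printed on the slide; score merges feature fluorescence at 667 nm with signal-to-noise.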 As to conditions: small-molecule microarray, higher = more signal.
A short description of assay [8]: probe aNog binding to arrayed compounds – biochemical, biotinylated probe, 635/667 nm fluorescence, primary screen (AID 1115).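 Further: probe is biotinylated aNog protein used at 0.15 µg/mL for 1 h at 4 C; z-score combines 667 nm fluorescence of each spot with its signal to noise.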 As to conditions: small-molecule microarray, higher = more signal.
Assay [9] has as its target Torsin-1A-interacting protein 1 (Homo sapiens) (UniProt Q5JTV8). Put plainly: compound microarray binding of lysate hLAP1 – cell lysate, small-molecule microarray, COS7 lysate, 635/667 nm fluorescence, primary screen (AID 1116). As to conditions: 635 nm fluorescence, higher = more signal.
In assay [10] the target is Alpha-bungarotoxin (Bungarus multicinctus) (UniProt P60615). The assay can be described thus: compounds binding labelled alpha-BTX control protein – biochemical, small-molecule microarray, Alexa647 label, 635/667 nm fluorescence, artefact control for SMM control protein annotation, profiling panel (AID 1117). To be noted: alpha-BTX-A647 binding fluorescence, higher = more signal.

Another assay has as its target Albumin (Bos taurus) (UniProt P02769). The assay can be described thus: compounds binding labelled BSA control protein – biochemical, small-molecule microarray, Alexa647 label, 635/667 nm fluorescence, artefact control for SMM control protein annotation, profiling panel (AID 1118).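 Further: score merges 667 nm emission intensity and signal-to-noise per printed compound spot.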 To be noted: BSA-A647 binding, fluorescence 635 nm, higher = more signal.
Assay [11] in a line: probe aXIP binding to arrayed compounds – biochemical, NeuroSMM set, 635/667 nm fluorescence, primary screen (AID 1119).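 Further: probe is the protein aXip251-270 applied at 1 µg/mL to compound-printed slides; binding of probe to printed compounds measured as 667 nm fluorescence plus signal to noise.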 To be noted: small-molecule microarray, higher = more signal, called active from +8 up or from −8 down.
Assay [12] is described as follows: probe aNOTCH3 binding on compound microarray – biochemical, small-molecule microarray, 635/667 nm fluorescence, primary screen (AID 1120).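 Further: probe is a biotin-tagged antibody raised against NOTCH3 rather than NOTCH3 protein; score merges spot fluorescence near 667 nm with spot signal to noise.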 As to conditions: higher = more signal.
Assay [13] in a line: probe aNOTCH2 binding on compound microarray – biochemical, small-molecule microarray, 635/667 nm fluorescence, primary screen (AID 1121).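 Further: score merges feature fluorescence read at 667 nm with its signal to noise.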 As to conditions: higher = more signal.
Assay [14] has as its target Carbonic anhydrase 2 (Homo sapiens) (UniProt P00918). Put plainly: compounds binding carbonic anhydrase 2 – biochemical, small-molecule microarray, Alexa647-labelled CAII, profiling panel (AID 1122). To be noted: CAII-A647 binding fluorescence, higher = more signal.
Assay [15] in a line: COS7 lysate on small-molecule microarray, probe aHis, 635 nm (AID 1123).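 Further: z-score combines 667nm fluorescence intensity with signal-to-noise per printed compound spot.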 To be noted: COS7 cell lysate, fluorescence, higher = more signal.
A short description of assay [16]: probe aLAP1 signal on lysate-treated microarray – cell lysate, small-molecule microarray, COS7 lysate, primary screen (AID 1124).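 Further: lysate comes from COS7 cells expressing LAP1 and is applied at 0.3 µg/mL; score merges spot fluorescence near 667 nm with signal-to-noise over triplicate slides.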 To be noted: probe aLAP1, fluorescence, higher = more signal.
The next assay concerns Sam68 (KHDRBS1). Put plainly: compounds binding KHDRBS1 protein – biochemical, small-molecule microarray, 635 nm fluorescence, primary screen (AID 1125).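 Further: score merges 667 nm channel intensity with signal to noise over triplicate slides.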 To be noted: higher = more signal.
In assay [17] the test system is Chordin-like protein 2 (CHRDL2). Put plainly: compounds binding chordin-like 2 – biochemical, small-molecule microarray, 635 nm fluorescence, primary screen (AID 1126).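 Further: printed compound slides probed with Chrdl2 protein at 4 µg/mL for 1 h at 4 C; score merges 667 nm emission intensity with signal to noise over three replicate slides.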 To be noted: fluorescence 635 nm, higher = more signal.
Assay [18] has as its target Concanavalin-A (Canavalia ensiformis) (UniProt P02866). Put plainly: compounds binding concanavalin A lectin – biochemical, small-molecule microarray, Alexa647 label, 635 nm, artefact control for SMM control protein annotation, primary screen (AID 1127).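 Further: z combines 667 nm emission intensity with signal-to-noise across three replicate slides.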 To be noted: ConA-A647 binding fluorescence, higher = more signal.

Molecules are shown by their SMILES. Activity calls are given as the source filed them.

Sequence of Alpha-bungarotoxin (Bungarus multicinctus) (P60615 whole entry, looked up): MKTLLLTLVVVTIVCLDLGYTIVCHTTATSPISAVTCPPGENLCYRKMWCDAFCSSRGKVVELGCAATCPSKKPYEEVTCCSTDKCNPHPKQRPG
Sequence of Left-right determination factor 2 (Homo sapiens) (O00292 whole entry, looked up): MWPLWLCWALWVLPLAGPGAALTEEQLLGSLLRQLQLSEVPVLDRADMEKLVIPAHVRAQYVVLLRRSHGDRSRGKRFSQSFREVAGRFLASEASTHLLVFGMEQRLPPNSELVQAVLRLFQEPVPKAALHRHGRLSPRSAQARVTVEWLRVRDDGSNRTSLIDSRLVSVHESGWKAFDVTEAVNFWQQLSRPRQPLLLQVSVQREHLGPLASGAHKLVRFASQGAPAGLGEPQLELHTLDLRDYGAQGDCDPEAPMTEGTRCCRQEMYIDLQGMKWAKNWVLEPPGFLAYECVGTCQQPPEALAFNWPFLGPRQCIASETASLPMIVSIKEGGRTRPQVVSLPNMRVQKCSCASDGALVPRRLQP
Sequence of Torsin-1A-interacting protein 1 (Homo sapiens) (Q5JTV8 whole entry, looked up): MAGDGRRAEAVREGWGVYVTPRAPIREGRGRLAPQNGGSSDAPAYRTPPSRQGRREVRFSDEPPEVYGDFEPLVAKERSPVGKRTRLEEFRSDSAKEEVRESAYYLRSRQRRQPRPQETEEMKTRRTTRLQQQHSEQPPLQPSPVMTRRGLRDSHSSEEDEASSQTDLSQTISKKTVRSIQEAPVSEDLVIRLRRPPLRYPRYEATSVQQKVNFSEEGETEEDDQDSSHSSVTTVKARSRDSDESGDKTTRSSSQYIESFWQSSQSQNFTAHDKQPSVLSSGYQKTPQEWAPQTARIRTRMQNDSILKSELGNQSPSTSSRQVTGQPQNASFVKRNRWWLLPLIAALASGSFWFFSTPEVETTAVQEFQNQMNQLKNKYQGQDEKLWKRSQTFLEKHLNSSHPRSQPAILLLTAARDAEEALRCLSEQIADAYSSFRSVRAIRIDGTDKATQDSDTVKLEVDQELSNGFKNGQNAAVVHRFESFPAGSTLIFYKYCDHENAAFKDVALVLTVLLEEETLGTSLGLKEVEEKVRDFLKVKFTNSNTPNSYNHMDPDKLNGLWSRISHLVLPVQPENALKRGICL
Sequence of Albumin (Bos taurus) (P02769 whole entry, looked up): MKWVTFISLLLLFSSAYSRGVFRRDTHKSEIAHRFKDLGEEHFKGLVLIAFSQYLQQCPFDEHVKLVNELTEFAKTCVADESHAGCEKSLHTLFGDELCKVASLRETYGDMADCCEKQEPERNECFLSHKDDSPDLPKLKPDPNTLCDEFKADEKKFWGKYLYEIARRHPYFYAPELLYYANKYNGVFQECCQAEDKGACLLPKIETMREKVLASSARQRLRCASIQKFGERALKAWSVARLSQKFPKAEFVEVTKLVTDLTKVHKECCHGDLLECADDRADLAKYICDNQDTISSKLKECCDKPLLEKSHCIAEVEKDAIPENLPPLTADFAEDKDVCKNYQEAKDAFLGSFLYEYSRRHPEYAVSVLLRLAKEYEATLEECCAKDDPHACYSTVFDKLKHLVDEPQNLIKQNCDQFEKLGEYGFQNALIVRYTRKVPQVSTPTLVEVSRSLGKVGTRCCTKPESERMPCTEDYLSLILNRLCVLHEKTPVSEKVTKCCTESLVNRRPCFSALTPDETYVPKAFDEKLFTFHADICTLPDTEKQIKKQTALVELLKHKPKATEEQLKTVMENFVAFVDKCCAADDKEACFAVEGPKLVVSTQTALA
Sequence of Concanavalin-A (Canavalia ensiformis) (P02866 whole entry, looked up): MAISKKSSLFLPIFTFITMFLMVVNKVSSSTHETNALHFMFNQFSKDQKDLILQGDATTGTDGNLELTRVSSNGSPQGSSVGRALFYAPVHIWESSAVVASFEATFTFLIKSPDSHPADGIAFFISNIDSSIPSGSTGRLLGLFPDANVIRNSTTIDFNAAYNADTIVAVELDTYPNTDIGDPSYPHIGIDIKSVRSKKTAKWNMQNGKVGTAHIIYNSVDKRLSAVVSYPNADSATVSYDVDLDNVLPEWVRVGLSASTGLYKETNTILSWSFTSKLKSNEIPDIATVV

As for `CC(C)(C)C(=O)N[C@@H](c1ccc(Cl)cc1)[C@]1(C)C[C@H]1C1CCCCC1`, the composite z-score was 1.19 in assay [1]; -0.487 in assay [3]; 1.27 in assay [4]; 1.1 in [5]; 0.197 in assay [6]; 0.838 in assay [7]. Moreover, the composite z-score in assay [8] came out at 2.13; in assay [9] it was 1.94; in assay [10], 2.02; with Albumin (Bos taurus) it was 0.886; in assay [12] it was 0.449; in [13], 0.347. Moreover, the composite z-score in [14] is 0.505; in assay [15] it was 2.12; in [16], 0.968; in the assay on Sam68 (KHDRBS1), 1.29; in [17], -0.319; in [18], 1.19. The z-score in assay [2] was -0.409. In addition, the composite Z-score in [11] was -0.149 (inactive).

Turning to `COc1ccc(C(O)C2C=CC3C(=O)N(c4ccccc4)C(=O)C3N2Nc2ccc(C(C)C)cc2)cc1OCc1ccccc1` (stereo not given), the composite z-score is 0.473 in assay [1]; 0.346 in assay [3]; 2.13 in [4]; 0.682 in assay [5]; 0.145 in assay [6]; -0.0375 in assay [7]. For the same compound, the composite z-score amounted to 0.299 in [8]; 0.598 in assay [9]; 2.07 in assay [10]; 0.895 with Albumin (Bos taurus); 0.307 in [12]; 0.194 in assay [13]. In addition, the composite z-score was 0.576 in [14]; 1.78 in assay [15]; 0.902 in assay [16]; 1.33 with Sam68 (KHDRBS1); -0.443 in assay [17]; 1.12 in assay [18]. Further, the z-score in assay [2] is -0.264. Besides, the composite Z-score in [11] is 0.868 (inactive).

In the case of `COC(=O)[C@@]1(Cc2ccc(F)cc2)[C@H]2c3cc(C(=O)N(C)C)n(CC4CC4)c3C[C@H]2CN1C(=O)c1ccccc1`, the composite z-score stood at 1.45 in assay [1]; 0.0265 in assay [3]; 2.21 in [4]; 1.39 in assay [5]; 1.05 in assay [6]; 1.38 in [7]. For the same compound, the composite z-score in [8] amounted to 0.816; in assay [9], 0.156; in assay [10], 1.69; in the assay with Albumin (Bos taurus), 1.02; in assay [12] it was 1.65; in assay [13], 0.904. The composite z-score in assay [14] is 0.773; in [15] it was 3.27; in assay [16], 0.698; in the assay on Sam68 (KHDRBS1) it was 1.35; in [17], -0.542; in [18], 1.1. Further, the z-score in assay [2] was -1.14. For the same compound, in [11], the composite Z-score was -0.0191 (inactive).

Turning to `C=CCN(Cc1ccccc1)C(=O)C(c1cccs1)N(CCOCCO)C(=O)/C=C\C(=O)O` (stereo not given), the composite z-score in assay [1] is -0.762; in [3] it was -2.24; in [4] it was -0.512; in [5] it was 0.446; in assay [6], -0.256; in assay [7], -0.0035. The composite z-score in assay [8] is -0.0712; in [9], -1.45; in [10], -1.82; in the assay with Albumin (Bos taurus), -0.462; in assay [12] it was -0.553; in assay [13], -0.165. For the same compound, the composite z-score in assay [14] was 0.39; in [15] it was -0.25; in assay [16] it was -0.658; with Sam68 (KHDRBS1), -0.754; in assay [17], -3.82; in assay [18], -1.33. In addition, the z-score in assay [2] was 0.448. The composite Z-score in [11] is 0.131 (inactive).

For `COc1cc(CO)cc(I)c1O[C@H]1C=C(C(=O)NCCO)C[C@@H](N(CCN2CCOCC2)C(=O)C2CCOC2)[C@@H]1O` (stereo not given in full), the composite z-score in assay [1] was -0.923; in assay [3], 0.897; in assay [4] it was -0.0002; in assay [5], -0.543; in assay [6], -0.247; in [7], 0.0639. The composite z-score in [8] is -0.281; in [9] it was 0.085; in [10], 0.0392; with Albumin (Bos taurus), -1.02; in assay [12], 0.189; in assay [13] it was -0.0729. The composite z-score in assay [14] is 0.0321; in assay [15], -0.204; in [16] it was 0.459; in the assay with Sam68 (KHDRBS1), 0.322; in assay [17] it was 0.486; in assay [18] it was -0.169. For the same compound, the z-score in assay [2] was -0.282. In assay [11], the composite Z-score is 0.0953 (inactive).
